The structures appear in SMILES notation. The panel holds about 83,000 compounds, 20% with a hit somewhere; the sample as a whole holds those more often.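 Note: values are percent growth. 100 is the growth of untreated cells, values between 100 and 0 indicate rising inhibition; between -100 and 0 indicates cell death.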 A number with no mark means an inactive call. Activity calls are given as the source filed them. How the source made its calls: active means growth percent below 10; inactive means the rest.

This assay deals with HL-60(TB) leukemia. The assay is described as follows: NCI-60 one-dose screen, 48 h (100 = growth as untreated, 0 = no growth, -100 = all killed). The settings on record: 10 µM unless noted.
Turning to `COc1ccc(-c2nn(-c3cccc(Cl)c3)cc2-c2cc(-c3cccs3)[nH]c(=S)n2)cc1`, the growth was 46.4%. Regarding `CC(=O)c1nc2ccccc2n1CC(=O)c1cccc(Cl)c1`, the growth is -28.9% (active). The same measure for `CCN(CC)CCCCCCCCNc1c2ccc(Cl)cc2nc2ccc(OC)cc12`: -53.2% (active). Then `O=C(Nc1ccc(I)cc1)c1cc([N+](=O)[O-])ccc1O`, with 20.6%; and `N=C(N)c1ccc(-c2ccc(-c3ccc(F)cc3)s2)s1`, with -57.6% (active). Consider `COc1ccc(-c2cc(C(=O)N3N=C(c4ccc(N)cc4)CC3c3ccc(Cl)cc3)c3cc(OC)ccc3n2)cc1` (stereo not given), for which the growth is 4.62% (active). The same measure for `N#Cc1c(NC(=O)NCc2ccccc2)sc2c1CCCC2`: -4.95% (active); for `CCOC(C)=N`: 78.7%; for `CN(C)c1ccc(/C=C/c2ccnc3ccccc23)cc1`: 12.6%. Regarding `C=C1C(=O)O[C@H]2[C@H]1CC/C(COC(=O)n1ccnc1)=C\CC[C@@]1(C)O[C@@H]21`, the growth is 64.3%. The same measure for `Cn1ncc(Cl)c1-c1cc(C(=O)N[C@H](CN)Cc2ccc(F)c(F)c2)oc1Cl`: -35.6% (active); for `COc1ccc2[nH]cc(-c3noc(C(=O)c4cn(C)c5ccc(F)cc45)n3)c2c1`: 81.7%; for `COc1cc(-c2nn(-c3cccc(NC(=O)Nc4ccc(Cl)c(Cl)c4)c3)cc2-c2ccncc2)ccc1Cl`: -18.1% (active).

For `CCN(CC)c1ccc(N=C2C=CC(=O)C=C2NC(C)=O)cc1`, the growth is 55.3%. The same measure for `O=C1/C(=C/c2ccc(Br)cc2)COc2ccc(O)cc21`: -15.7% (active).

For `Nc1nnc(-c2ccc3ccccc3c2O)o1`, the growth was 102%. Take `CC(=O)N1N=C(c2ccc(Nc3nc(Nc4ccc(F)cc4)nc(Nc4ccc(Cl)cc4)n3)cc2)CC1c1ccc(N(C)C)cc1` (stereo not given): the growth was 19%.

As for `N#Cc1c(N)nc2c(c1N)C(c1ccc(Cl)cc1)C1=C(CCCC1=O)N2c1sc2c(c1C#N)CCCC2` (stereo not given), the growth is 89.2%.

Consider `CC/C=C\C[C@H](O)C/C=C1/C(=O)C=C[C@@H]1C/C=C\CCCC(=O)OC`, for which the growth was -12.3% (active). In the case of `Cc1[nH]c2ccc(F)cc2c1CCNC(=O)C1CCN(C(=O)c2ccc(-c3ccccc3)cc2)CC1`, the growth is 55.3%.

In the case of `CN(C)CCCNCc1ccc(-c2ccc(F)c(Cl)c2)o1`, the growth was -4.95% (active).

`O=C(/C=C/c1ccccc1Cl)c1cccc(OCCCCOc2cccc(C(=O)/C=C/c3ccccc3Cl)c2)c1`: the growth was 105%. The same measure for `CC(C)Cn1cnc2c(NCn3nc(-c4cc(Cl)cc(Cl)c4Cl)n(/N=C/c4ccc(Cl)cc4)c3=S)nc3ccccc3c21`: 93.3%. On to `COC(=O)N/N=C/c1c[n+]([O-])c2ccccc2[n+]1[O-]`, for which the growth was 97.2%. The same measure for `CCN1CCN(CCOc2ccc(CNc3ccc4nc(CCC5CCCCC5)[nH]c4c3)cc2)CC1`: -12.7% (active); for `C#Cc1ccc(-n2c(/C=C/c3cc(OC)c(OC)c(OC)c3)nc3ncccc3c2=O)cc1`: 26.5%; for `CCCCCCCCN(CCCCCCCC)CC(O)c1ccc(Cl)c(C)c1Cl` (stereo not given): 106%. Then `CCCC(C(=O)OCC)C(C)OC(=O)OCC` (stereo not given), with 87.8%; and `COC(=O)c1c(NC(=O)CSc2nnnn2-c2ccc(OC)cc2)sc(C)c1C`, with -6.74% (active). The same measure for `O=C1/C(=C\c2ccccc2)CN(C(=O)c2ccccc2F)C/C1=C\c1ccccc1`: 10.1%; for `CC(C)OC(=O)OCOP(=O)(OCOC(=O)OC(C)C)C1CCCN(O)C1=O` (stereo not given): 6.5% (active); for `Cc1nccc2c3ccc(OCc4cn(Cc5ccc(Br)cc5)nn4)cc3n(CCCc3ccccc3)c12`: 89%. With `C=C1CC[C@@H]2C(C)(C)[C@H](O)CC[C@@]2(C)[C@@H]1COc1ccc2ccc(=O)oc2c1`, the growth was 46.4%. Consider `C=C1C(=O)O[C@H]2[C@H]1CC/C(COC(=O)c1cc(OC)c(OC)c(OC)c1)=C\CC[C@@]1(C)O[C@@H]21`, for which the growth was -65.1% (active). Then `CCCCN(CCCC)C(=O)CC`, with 97.3%.

As to `Nc1ncnc2c1c(-c1ccc(Oc3ccccc3)cc1)nn2C[C@@H]1SSC[C@@H]1O`, the growth is -0.213% (active).

`CCOC(=O)c1c(C)oc2ncnc(N3CCN(C(=O)COc4ccc(C(C)(C)C)cc4)CC3)c12`: the growth is 73.9%. Then `OCCN1CCN(CCCN2c3ccccc3Sc3ccc(C(F)(F)F)cc32)CC1`, with 32.7%; and `O=C(/C=C/c1ccccc1)c1ccc2ccccc2c1`, with 56.1%. Then `O=C(Nc1ccc(Cl)cc1F)c1cc(Cl)ccc1O`, with -48% (active).

The record behind these values is PubChem BioAssay (NCI).
